Measured values as given in PubChem BioAssay (NCI).
“And” between values parts separate entries of the source, which are not always exact repeats. Equal values may be shown once. The panel holds about 83,000 compounds, 20% with a hit somewhere; the sample as a whole holds those more often.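 Single-concentration screen, 48 h exposure, 96-well plates. Endpoint: percent growth. Below 10 = active.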 The source made the active and inactive calls.

These compounds were tested on HL-60(TB) leukemia (assay: NCI-60 one-dose screen, 48 h (100 = growth as untreated, 0 = no growth, -100 = all killed)). Conditions: 10 µM unless noted.

SMILES | growth
Fc1ccc(N/N=C/c2ccc(-n3cccn3)cc2)cc1 | 118% (inactive)
COc1ccc2sc3cccc(NCCN(C)C)c3c(=O)c2c1 | -49.5% (active)
CCCCC1C(=O)N(c2ccccc2)N(c2ccccc2)C1=O | 102% (inactive)
CC1CCC(=O)N1c1ccc(N)cc1 (stereo not drawn) | 104% (inactive)
Nc1n[nH]c2ccc([C@H]3[C@@H]4C5CCC(C5)[C@@H]4c4c(ccc5[nH]ncc45)N3S(=O)(=O)C3CC3)cc12 (stereo partly drawn) | -19.6% (active)
CCOC(=O)N1C/C(=C/c2ccc(OC)cc2)C(=O)/C(=C/c2ccc(OC)cc2)C1 | 16.7% (inactive)
Cc1cccc(Cc2cnc(NC(=O)c3ccc4nnsc4c3)s2)c1 | 94.1% (inactive)
CCC1=C[C@@H]2CN(C1)Cc1c([nH]c3ccccc13)[C@@](C(=O)OC)(c1cc3c(cc1OC)N(C)[C@H]1[C@@](O)(C(=O)OC)[C@H](OC(C)=O)[C@]4(CC)[C@@H]5C[C@@H]5CN5CC[C@]31[C@@H]54)C2 | -57.3% (active)
COC(=O)c1ccc([N+](=O)[O-])c(C)c1 | 85.5% (inactive)
CN(C)C(C)(C)CC(C)(C)C | 71.8% (inactive)
CCCCCn1sc(=O)n(Cc2ccc(CNC(=O)OCc3ccc4cccc(O)c4n3)cc2)c1=O | -13.5% (active)
Cc1ccc(NC(=O)N[C@@H](Cc2cc(F)cc(F)c2)C(=O)N[C@@H]2C(=O)N3CCC[C@H]3C(=O)N3CCOC[C@H]3C(=O)N[C@@H](C)C(=O)N3C[C@H](C)C[C@H]3C(=O)O[C@H]2C)cc1 | 14.5% (inactive)
CNC(=O)c1cccc(-c2ccc3c(N4CCOC[C@@H]4C)nc(N4CCOC[C@@H]4C)nc3n2)c1 | 28.2% (inactive) and 7.66% (active)
